Assay outcomes as filed in PubChem.
Most compounds without a hit are left out; they make up all but 6.1% or so of the library.
D1 antagonist = Antagonist of Human D 1 Dopamine Receptor: qHTS; D(1A) dopamine receptor (Homo sapiens), P21728; HEK293 TREx D1 cells, calcium flux, dopamine EC80; active compounds read low; activity change, negative = inhibition, % at 10 µM; 360,000 compounds, 3.2% hits; in the data active = activity change below about -30%
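Inducible Hek293 Trex D1 cells (tetracycline, overnight, 30 C). Calcium dye 30–90 min RT. Antagonist mode: EC80 dopamine added after 180 s compound read.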
D1 ag = Allosteric Agonists of the Human D1 Dopamine Receptor: qHTS; D(1A) dopamine receptor (Homo sapiens), P21728; HEK293 T-REx D1 cells, calcium flux, agonist mode; activation, % at 2 µM; 360,000 compounds, 1% hits; AID 504660, 2011; in the data active = activation above about 30%
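Tetracycline-induced HEK293 TREx D1 cells, force-coupled to calcium signalling, were dye-loaded with a no-wash calcium kit. Compound was pin-added after a 10 s baseline. Fluorescence was read kinetically at 1 cycle/s for 180 s, with calcium rises flagged as agonism.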
D1 PAM = Potentiators of Human D1 Dopamine Receptor: qHTS | D(1A) dopamine receptor (Homo sapiens), P21728 | HEK293 TREx D1 cells, calcium flux, dopamine EC20 potentiation | potentiation, % at 10 µM | 360,000 compounds, 0.036% hits | AID 504651, 2011; in the data active = potentiation above about 30%
D3 ag = qHTS of D3 Dopamine Receptor Agonist: qHTS. D(3) dopamine receptor (Homo sapiens), P35462. D3R DiscoveRx beta-arrestin cells, luminescence, 90 min. max activation, %. 410,000 compounds, 0.58% hits; in the data active = max activation above about 30%
Target sequence (P35462 whole entry, looked up): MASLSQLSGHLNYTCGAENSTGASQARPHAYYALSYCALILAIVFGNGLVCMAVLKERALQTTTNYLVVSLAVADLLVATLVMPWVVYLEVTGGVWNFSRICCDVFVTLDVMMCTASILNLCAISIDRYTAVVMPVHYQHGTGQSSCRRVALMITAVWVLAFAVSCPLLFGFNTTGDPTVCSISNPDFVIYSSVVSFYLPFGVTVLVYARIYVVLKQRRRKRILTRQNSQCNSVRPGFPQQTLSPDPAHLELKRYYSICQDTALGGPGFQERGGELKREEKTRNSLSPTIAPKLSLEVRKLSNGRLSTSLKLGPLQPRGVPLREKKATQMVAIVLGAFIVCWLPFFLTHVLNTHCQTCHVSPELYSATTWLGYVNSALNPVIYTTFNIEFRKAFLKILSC
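Cells at 1500/well, incubated overnight, then treated with pinned compounds (dopamine as control) for 90 min at 37 degrees C. DiscoveRx reagent added for 30 - 60 minutes at room temperature; luminescence read.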
DRD3 antagonist = qHTS of D3 Dopamine Receptor Antagonist: qHTS; D(3) dopamine receptor (Homo sapiens), P35462; D3R cells, DiscoveRx beta-arrestin luminescence, antagonist mode; active compounds read low; max response, negative = inhibition, %; 360,000 compounds, 2.5% hits; AID 652054, 2013; in the data active = max response below about -50%; inconclusive = no clear call, values can overlap the other calls
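Cells plated overnight at 1500 cells/well, then exposed to library compounds with dopamine controls for 90 minutes at 37 degrees C. DiscoveRx reagent added for 30–60 minutes at room temperature; luminescence read, quantitative HTS format.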
Large screens that a line does not name were inactive; ! = not confirmed by another sample.

Cc1ccc(-c2noc(-c3ccc(N4CCOCC4)c([N+](=O)[O-])c3)n2)cc1	none (no result: DRD3 antagonist)
COc1ccccc1N/C(N)=N/c1nc(C)cc(C)n1	D1 antagonist -34
Cc1nn(-c2ccccc2)c(C)c1/C=N/n1c(-c2ccc(Cl)cc2)n[nH]c1=S	none
CC(C)(C)NC(=O)COC(=O)c1ccc2c(c1)C(=O)N(Cc1ccco1)C2=O	none (no result: D1 PAM)
COC(=O)c1cc(S(=O)(=O)NCC2CCN(Cc3ccc(F)cc3)CC2)c[nH]1	none
O=C(c1ccccc1)N(Cc1ccccc1)c1ccccn1	none
CC(=O)N1CCc2cc(Br)cc(S(=O)(=O)N3CCC(C(=O)O)CC3)c21	none
Cn1nnnc1Sc1ncnc2scc(-c3ccccc3C(F)(F)F)c12	D1 antagonist -36! (no result: D3 ag, DRD3 antagonist)
CCCSc1ncc(Cl)c(C(=O)NCc2ccc(OC)cc2)n1	none (no result: DRD3 antagonist)
CCOC(=O)N1CCN(S(=O)(=O)c2ccc3[nH]c(=O)oc3c2)CC1	D3 ag 34.0
Cc1ccc2cc(CN(CCN3CCCC3)C(=O)Nc3ccccc3)c(=O)[nH]c2c1C	DRD3 antagonist -67.4
Cc1ccccc1-c1nc(S(=O)(=O)c2ccccc2)c(NCCCN2CCOCC2)o1	DRD3 antagonist -65 (no result: D1 antagonist, D1 ag, D1 PAM)
Cc1c(C(=O)NC2CCN(Cc3ccccc3)C2)oc2ccc(Br)cc12 (centres undefined)	DRD3 antagonist -58.7
Cc1ccccc1CN1C[C@H]2CON(C)[C@H]2C[C@H]1c1cccc(Br)c1	none (no result: D1 antagonist, D1 ag, D1 PAM)
CC(C)c1cc(NCCOCCO)n2c(nc3ccccc32)c1C#N	none
COc1ccc(C(=O)c2ccc(OC)cc2OC)cc1	D1 antagonist -49
CCOC(=O)c1ccc(CC(=O)c2oc3cc(O)ccc3c2C)o1	none
COc1cc(OC)c(NS(=O)(=O)c2cc3c(cc2C)N(C(C)=O)CCO3)cc1Cl	none (no result: DRD3 antagonist)
O=C(Nn1c(O)c(C=C2N=c3ccccc3=N2)sc1=S)c1ccccc1Cl	DRD3 antagonist -55
Cc1ccc(CN2CCN(C(=O)c3ccco3)CC2)cc1	D1 antagonist -30, D3 ag 31
Cc1cccc(N2CCN(C(=O)CS(=O)(=O)Cc3nc(-c4ccccc4C)oc3C)CC2C)c1 (centres undefined)	none (no result: DRD3 antagonist)
O=C(NCc1ccccc1)c1ccc2c(c1)CCN2S(=O)(=O)c1ccc(Cl)cc1	none (no result: DRD3 antagonist)
O=c1c2cc3c(cc2nc2sc(Nc4ccc(F)c(Cl)c4)nn12)OCO3	D1 ag 55 (no result: DRD3 antagonist)
Cc1ccc(-c2nc(S(=O)(=O)c3ccc(C)cc3)c(SCC(=O)Nc3ccc(F)cc3)o2)cc1	D1 antagonist -61 (no result: DRD3 antagonist)
CCCc1cc(NCCCCO)n2c(nc3ccccc32)c1C#N	D1 antagonist -36
Cc1cccc(Nc2nc(N)nc(CN3CCN(c4ccccc4F)CC3)n2)c1	DRD3 antagonist -52.6 (no result: D1 antagonist, D1 ag, D1 PAM)
Cc1cc(-c2ccc(C)c(S(=O)(=O)NCCCN3CCN(c4ccccc4F)CC3)c2)on1	D1 antagonist -67, DRD3 antagonist -68
Cc1ccc(C(=O)NC(=O)OCCn2c(C)cnc2[N+](=O)[O-])cc1	none
COc1cccc(C=Nc2cc(C)cc(C)c2)c1O	none
O=C(COC(=O)CSc1cc(Cl)ccc1Cl)Nc1ncc(C(F)(F)F)cc1Cl	D1 antagonist -32.4
Cc1nc(C)c(-c2csc(Nc3ccc(F)cc3)n2)s1	D1 antagonist -38
Cc1cc(Cl)c(OCCCSc2nc(C)cc(=O)[nH]2)c(Br)c1	D3 ag 41
CCCC1=NN2C(=N)/C(=C\c3ccc(SCc4ccco4)o3)C(=O)N=C2S1	D1 ag 63
Cc1ccc(NC(=S)N(CCCN2CCN(C)CC2)Cc2cccs2)cc1C	none
CCOc1ccccc1/C=C/c1onc(C)c1S(=O)(=O)N1CCC(C(=O)N(CC)CC)CC1	none
N#Cc1c(-c2ccc(F)cc2)c2c([nH]c1=O)-c1ccccc1OC2	none
COc1ccc(Cc2c(-c3ccco3)nc3c(C)cc(Br)cn23)c(C)c1	none (no result: D1 antagonist, D1 ag, D1 PAM)
CC/C=C(\C(=O)N[C@@H]1C(=O)N2C(C(=O)OCOC(=O)C(C)(C)C)=C(COC(N)=O)CS[C@H]12)c1csc(N)n1	none (no result: D1 antagonist, D1 ag, D1 PAM, DRD3 antagonist)
CN(C)S(=O)(=O)c1ccc2c(c1)nnn2CCNC(=O)Nc1ccc(Br)cc1	none (no result: DRD3 antagonist)
CCN(CC(=O)Nc1c(F)cccc1F)C(=O)Cn1[nH]c(=O)c2ccccc2c1=O	D1 antagonist -50
Clc1ccc(NCc2cccnc2)c(Cl)c1	none
Cc1cc(N/N=C/c2ccc(Cl)cc2Cl)nc(NCc2ccccc2)n1	D1 antagonist -48
Cc1ccc(NC(=O)c2sc3nc(-c4cccs4)ccc3c2N)cc1F	none (no result: DRD3 antagonist)
COc1ccc(-n2c(=O)c3sc4ccccc4c3n(CC(=O)NCc3ccccc3)c2=O)cc1	none (no result: DRD3 antagonist)
CN(CC(=O)N1CCN(Cc2ccccc2)CC1)S(=O)(=O)c1ccc(F)cc1	DRD3 antagonist -58.5
COc1ccc(CCNC(=O)CCc2c(C)c3cc4c(C)coc4cc3oc2=O)cc1	D1 antagonist -51 (no result: DRD3 antagonist)
CC(NC(=O)c1cc2cc([N+](=O)[O-])ccc2oc1=O)C1CCCO1 (centres undefined)	none
Cn1cccc1/C=N/n1c(-c2ccccc2)n[nH]c1=S	DRD3 antagonist -98
CCc1nnc(NC(=O)CCC(=O)N2CCN(Cc3ccc(C)cc3C)CC2)s1	none
CC(C)(C)C1(O)CC(C(F)(F)F)=NN1C(=O)Cc1ccc([N+](=O)[O-])cc1 (centres undefined)	D1 antagonist -34
CC(=O)NC1CC2CCC(C1)N2Cc1ccc(C)cc1 (centres undefined)	none
O=C(C1CCN(c2nc3ccccc3[nH]2)CC1)N1CCN(c2ccccc2)CC1	none (no result: DRD3 antagonist)
O=[N+]([O-])c1ccc(Cl)c(/C=N/N2CCN(Cc3ccccc3Cl)CC2)c1	DRD3 antagonist -51
CN(C)CCN1C(=O)C(O)=C(C(=O)c2cc3ccccc3o2)C1c1cccc(Br)c1 (centres undefined)	D1 antagonist -38, DRD3 antagonist inconclusive
COc1ccc(S(=O)(=O)N2CCN(Cc3cccc(Cl)c3)CC2)cc1	D1 antagonist -39, DRD3 antagonist inconclusive
C/C=C(\C)CN1CCN(c2cccc(C)c2C)CC1	DRD3 antagonist -88
Cc1nn2c(=O)cc(COC(=O)c3ccccc3NC(=O)C(C)Oc3ccccc3)nc2s1 (centres undefined)	none (no result: DRD3 antagonist)
C[C@H](CO)N1C[C@H](C)[C@@H](CN(C)C(=O)CCCN(C)C)OCc2cn(nn2)CCCC1=O	none (no result: D1 antagonist, D1 ag, D1 PAM)
